Results from PubChem BioAssay (NCATS).
Records with an inconclusive call do not appear. Calls of active or inactive are those of the source. Calls follow the shape of the dose curve; as a rule, active = well fitted cell-killing curve with a large enough effect; inconclusive = small, poorly fitted or top-dose-only effect; inactive = flat fitted curve, though single readings scatter.

Assay: Cell Viability - LYMP1-002 - Assay at 16 hr (AID 948)
Settings: LYMP1-002 lymphoblastoid cell viability; series mostly up to 92.2 µM
From the text: NIH Chemical Genomics Center [NCGC]
NIH Molecular Libraries Screening Centers Network [MLSCN]
National Institutes of Environmental Health Sciences [NIEHS]
National Toxicology Program [NTP]
We have developed a 1536-well cell-based assay for quantitative high throughput screening (qHTS) against a number of cell lines to determine in vitro cytotoxicity of small molecules. This particular assay uses a human lymphoblastoid cell line (LYMP1-002) purchased from Coriell Institute for Medical Research.
NCGC Assay Protocol Summary:
The CellTiter-Glo luminescent cell viability assay (Promega) is a homogeneous method to measure the number of viable cells in culture. The end point readout of this assay is based on quantitation of intracellular ATP, an indicator of metabolic activity, using the luciferase reaction. Luciferase catalyzes the oxidation of beetle Luciferin to oxyluciferin and light in the presence of ATP. The luminescent signal is proportional to amount of ATP present.
Using the CellTiter-Glo luminescent cell viability assay, the amount of cellular ATP was measured in the lymphoblastoid cell line with complete culture medium following compound treatment for 16 hours. The assay was performed in opaque white Kalypsys 1536-well plates. In the screen, tetraoctylammonium bromide was used as positive control. Library compounds were measured for their ability to cause acute toxicity in the cell line, as reflected by a decrease in intracellular ATP levels, in a concentration-dependent manner. […] AC50 values were determined from concentration-response data modeled with the standard Hill equation.
qHTS protocol for CellTiter Glo lymphoblastoid cellular assay
[Step] [Parameter] [Value] [Description]
1. Reagent; 5 uL; 2500 lymphoblastoid cells/well
2. Time; 5 hr; 37 C incubation
4. Controls; 23 nL; Tetraoctylammonium bromide 6.4pM to 92 uM
5. Time; 16 hr; 37 C incubation
6. Reagent; 5 uL; CellTiter Glo reagent
7. Time; 30 min; Room Temperature
8. Detection; Luminescence; Viewlux plate reader
Keywords: cell viability, cytotoxicity, lymphoblastoid cell line, luminescence, NTPHTS, NTPHTS_NCGC, NIEHS, DSSTox, MLSMR, MLSCN, NIH Roadmap, qHTS, NCGC

Structure (SMILES) | outcome
CN(C)C(=O)Nc1ccc(Cl)cc1 | inactive
Brc1ccc(Oc2ccc(Br)cc2Br)c(Br)c1 | inactive
C=C(C)CCl | inactive
O=NN1CCCCC1 | inactive
c1ccc(Nc2ccc(Nc3ccccc3)cc2)cc1 | inactive
CCN(N=O)C(N)=O | inactive
C1CC2OC2CC1C1CO1 (stereo not given) | inactive
C=CCCC#N | inactive
O=[N+]([O-])c1c(Cl)c(Cl)c(Cl)c(Cl)c1Cl | inactive
Nc1cc(Cl)cc(C(=O)O)c1Cl | inactive
O=[N+]([O-])CCO | inactive
Cl/C=C/Cl | inactive
Cc1coc2c1CCC(C)C2 (stereo not given) | inactive
[N-]=[N+]=[N-] | inactive
O=C(Cl)OCc1ccccc1 | inactive
CC(C)(Cl)[N+](=O)[O-] | inactive
OC[P+](CO)(CO)CO | inactive
Nc1ccc(Cc2ccc(N)cc2)cc1 | inactive
BrCC(Br)(Br)Br | inactive
CCCBr | inactive

Structure (SMILES) | outcome
ClCC(Cl)CCl | inactive
CCCCC(=O)Cl | inactive
c1ccc(NNc2ccccc2)cc1 | inactive
Oc1c(Cl)c(Cl)cc(Cl)c1Cl | inactive
C/C=C/CC#N | inactive
S=C1NCCN1 | inactive
COC(=O)c1ccccc1N | inactive
Cc1cccc(C)c1N | inactive
CSSC | inactive
O=[N+]([O-])c1cccc(CCl)c1 | inactive
Nc1ccc([N+](=O)[O-])cc1[N+](=O)[O-] | inactive
CCOC(=O)C1OC1(C)c1ccccc1 (stereo not given) | inactive
CCOP(=S)(OCC)Oc1nc(Cl)c(Cl)cc1Cl | inactive
O=C(O)C(Br)Br | inactive
FC(Cl)(Cl)Cl | inactive
C=CCc1cc(OC)c2c(c1)OCO2 | inactive
Nc1ccc(Oc2ccc(N)cc2)cc1 | inactive
Nc1ccc(Cc2ccc(N)c(Cl)c2)cc1Cl | inactive
CCC/C=N/O | inactive
CCCN(CCC)c1c([N+](=O)[O-])cc(C(F)(F)F)cc1[N+](=O)[O-] | inactive
